Several values for one entry are separate records, joined by “and”; a condition that tells them apart may be missing. Identical values can stand only once. The campaign covered roughly 5,500 compounds. About 2,000 (36%) were called active. Roughly 18% stayed inconclusive and do not appear here. Rule as the data show it: active = normalized growth mostly below about 0.91 (no sharp cut-off); inconclusive = no clear call, values can overlap the other calls; inactive = mostly above about 0.92. Some of the results follow.
Test: chemical genetic growth profiling, strain panel (AID 1159580);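 also: tested at 20 µM; growth read once vehicle control cultures reached saturation at 30 °C; 1 = growth at the plate median or of vehicle wells; lower values mean less growth of the strain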
Conditions: S. cerevisiae deletion strains, growth OD

Measured: normalized growth

c1ccc2c(CC3=NCCN3)cccc2c1
inactive: locus YAL013W, strain DEP1, hits give low values 1.01 | locus YAL021C, strain ccr4, hits give low values 0.944 | locus YAL026C, strain drs2, hits give low values 0.982 | locus YAL030W, strain snc1, hits give low values 0.986 | locus YBL061C, strain skt5, hits give low values 0.985 | locus YBR009C, strain hhf1, hits give low values 0.987 | locus YBR021W, strain FUR4, hits give low values 0.999 | locus YBR023C, strain chs3, hits give low values 0.984 | locus YBR171W, strain sec66, hits give low values 0.976 | locus YBR229C, strain ROT2, hits give low values 1.01 | locus YBR231C, strain swc5, hits give low values 0.985 | locus YBR279W, strain paf1, hits give low values 0.99 | locus YCL011C, strain gbp2, hits give low values 0.97 | locus YCL016C, strain dcc1, hits give low values 0.996 | locus YCL029C, strain bik1, hits give low values 1.03 | locus YCL061C, strain MRC1, hits give low values 0.981 | locus YCL069W, strain vba3, hits give low values 0.955 | locus YCR088W, strain abp1, hits give low values 0.98 | locus YDL005C, strain med2, hits give low values 0.962 | locus YDL035C, strain GPR1, hits give low values 1.01 | locus YDL040C, strain nat1, hits give low values 0.971 | locus YDL074C, strain BRE1, hits give low values 1.01 | locus YDL101C, strain DUN1, hits give low values 1.01 | locus YDL134C, strain PPH21, hits give low values 1.01 | locus YDL185W, strain tfp1, hits give low values 1.01 | locus YDL192W, strain arf1, hits give low values 1.02 | locus YDR001C, strain nth1, hits give low values 0.99 | locus YDR069C, strain doa4, hits give low values 0.947 | locus YDR101C, strain arx1, hits give low values 1.02 | locus YDR137W, strain rgp1, hits give low values 0.985 | locus YDR150W, strain NUM1, hits give low values 1.01 | locus YDR159W, strain sac3, hits give low values 0.958 | locus YDR162C, strain NBP2, hits give low values 1 | locus YDR195W, strain ref2 0.96 | locus YDR297W, strain sur2, hits give low values 0.975 | locus YDR318W, strain mcm21, hits give low values 1.02 | locus YDR334W, strain swr1, hits give low values 0.958 | locus YDR335W, strain msn5, hits give low values 0.981 | locus YDR388W, hits give low values 1.02 | locus YDR392W, strain spt3, hits give low values 0.863 | locus YDR502C, strain sam2, hits give low values 1.02 | locus YEL003W, strain gim4, hits give low values 0.945 | locus YEL037C, strain rad23, hits give low values 0.964 | locus YEL061C, strain CIN8 (second series), hits give low values 0.965 | locus YEL061C, strain CIN8, hits give low values 1.01 | locus YER015W, strain faa2, hits give low values 0.959 | locus YER016W, strain bim1, hits give low values 0.979 | locus YER110C, hits give low values 1.02 | locus YER111C, strain swi4, hits give low values 0.968 | locus YER155C, strain BEM2 (second series), hits give low values 0.98 | locus YER155C, strain BEM2, hits give low values 1 | locus YER167W, strain BCK2, hits give low values 1.02 | locus YFR010W, strain ubp6, hits give low values 0.96 | locus YGL078C, strain dbp3, hits give low values 1.02 | locus YGL086W, strain mad1, hits give low values 1.01 | locus YGL167C, strain pmr1, hits give low values 0.98 | locus YGL173C, strain kem1, hits give low values 0.976 | locus YGL227W, strain vid30, hits give low values 0.975 | locus YGL240W, strain doc1, hits give low values 0.98 | locus YGL248W, strain PDE1, hits give low values 1.01 | locus YGL253W, strain hxk2, hits give low values 0.98 | locus YGR078C, strain PAC10, hits give low values 1.01 | locus YGR135W, strain pre9, hits give low values 1.02 | locus YGR229C, strain SMI1, hits give low values 1.01 | locus YGR252W, strain gcn5, hits give low values 0.984 | locus YHR013C, strain ard1, hits give low values 0.901 | locus YHR027C, strain rpn1, hits give low values 0.972 | locus YHR030C, strain SLT2, hits give low values 1.01 and 0.973 | locus YHR079C, strain IRE1 (second series), hits give low values 1.02 | locus YHR079C, strain IRE1, hits give low values 0.961 | locus YHR094C, strain hxt1, hits give low values 1.01 | locus YHR129C, strain ARP1, hits give low values 1 | locus YHR142W, strain chs7, hits give low values 0.978 | locus YHR200W, strain rpn10, hits give low values 1.02 | locus YIL066C, strain RNR3, hits give low values 1.01 | locus YIL073C, strain SPO22, hits give low values 1.06 | locus YIL125W, strain kgd1, hits give low values 1.01 | locus YIR030C, strain dcg1, hits give low values 1.03 | locus YJL092W, strain hpr5, hits give low values 0.968 | locus YJL095W, strain BCK1 (second series), hits give low values 0.987 | locus YJL095W, strain BCK1, hits give low values 1.01 and 1 | locus YJL115W, strain asf1, hits give low values 0.976 | locus YJL129C, strain trk1, hits give low values 0.921 | locus YJL134W, strain LCB3, hits give low values 1.01 | locus YJL154C, strain vps35, hits give low values 0.972 | locus YJL164C, strain tpk1, hits give low values 0.978 | locus YJL166W, strain qcr8, hits give low values 0.968 | locus YJL168C, strain set2, hits give low values 1.02 | locus YJL187C, strain SWE1 (second series), hits give low values 1.01 | locus YJL187C, strain SWE1, hits give low values 0.976 | locus YJR043C, strain POL32, hits give low values 1.01 | locus YJR066W, strain TOR1, hits give low values 0.928

Reference: PubChem BioAssay AID1159580 (chemical genetic matrix, 2015)
